Measured values: PubChem BioAssay (NCI)
The panel holds about 83,000 compounds, 20% with a hit somewhere; the sample as a whole holds those more often.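 For each line, cells grew in 96-well plates with the test compound present at a single concentration for 48 hours.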 Calls of active or inactive are those of the source. How the source made its calls: active means growth percent below 10; inactive means the rest.

Experiments:
Experiment in all cases: NCI-60 one-dose screen, 48 h (100 = growth as untreated, 0 = no growth, -100 = all killed)
SR leukemia = conditions: 10 µM unless noted
RPMI-8226 leukemia = conditions: 10 µM unless noted
OVCAR-8 ovarian = conditions: 10 µM unless noted
OVCAR-5 ovarian = conditions: 10 µM unless noted
OVCAR-4 ovarian = conditions: 10 µM unless noted
SK-OV-3 ovarian = conditions: 10 µM unless noted
IGROV1 ovarian = conditions: 10 µM unless noted
OVCAR-3 ovarian = conditions: 10 µM unless noted
HS 578T breast = conditions: 10 µM
NCI/ADR-RES ovarian = conditions: 10 µM unless noted
T-47D breast = conditions: 10 µM unless noted
BT-549 breast = conditions: 10 µM unless noted
MDA-MB-435 melanoma = conditions: 10 µM unless noted
SW-620 colon = conditions: 10 µM unless noted
MCF7 breast = conditions: 10 µM unless noted
HCT-116 colon = conditions: 10 µM unless noted
HCC-2998 colon = conditions: 10 µM unless noted
KM12 colon = conditions: 10 µM unless noted

Measured: growth

O=C1/C(=C\c2cccn2Cc2ccc(Cl)cc2)c2ccccc2N1c1c(Cl)cccc1Cl
inactive: SR leukemia 75.3% | RPMI-8226 leukemia 76.1% | OVCAR-8 ovarian 85.2% | OVCAR-5 ovarian 86.8% | OVCAR-4 ovarian 40.2% | SK-OV-3 ovarian 86.7% | IGROV1 ovarian 63% | OVCAR-3 ovarian 82.3% | HS 578T breast 97.2% | NCI/ADR-RES ovarian 78.3% | T-47D breast 25.1% | BT-549 breast 94.5% | MDA-MB-435 melanoma 106% | SW-620 colon 91.5% | MCF7 breast 12.8% | HCT-116 colon 77% | HCC-2998 colon 79.8% | KM12 colon 54.3%

Cc1n(Cc2ccc3ccccc3n2)cc[n+]1Cc1ccc2ccccc2c1
inactive: SR leukemia 11.6% | OVCAR-8 ovarian 11.9% | HS 578T breast 24.4% | NCI/ADR-RES ovarian 98.7% | SW-620 colon 20.6% | HCC-2998 colon 19.8%
active: RPMI-8226 leukemia -3.22% | OVCAR-5 ovarian 9.08% | OVCAR-4 ovarian 7.17% | SK-OV-3 ovarian -2.36% | IGROV1 ovarian 5.65% | OVCAR-3 ovarian 6.35% | T-47D breast 0.908% | BT-549 breast -0.0129% | MDA-MB-435 melanoma 0.529% | MCF7 breast 4.65% | HCT-116 colon 4.92% | KM12 colon 5.21%

COc1cc2c(cc1C)NC(=O)/C2=C\c1c[nH]c2ccccc12
inactive: SR leukemia 46.4% | RPMI-8226 leukemia 59.7% | OVCAR-8 ovarian 69.3% | OVCAR-5 ovarian 75.3% | OVCAR-4 ovarian 64.8% | SK-OV-3 ovarian 97.4% | OVCAR-3 ovarian 65.9% | HS 578T breast 75.2% | NCI/ADR-RES ovarian 77% | T-47D breast 65.8% | BT-549 breast 94.6% | MDA-MB-435 melanoma 68.8% | SW-620 colon 101% | MCF7 breast 59.2% | HCT-116 colon 78.5% | HCC-2998 colon 109% | KM12 colon 24.3%
active: IGROV1 ovarian -6.11%

CCCCCCCCCCCCCCCCS(=O)(=O)Nc1cc(C(=O)NN)cc(C(=O)NN)c1
inactive: SR leukemia 56.9% | RPMI-8226 leukemia 68% | OVCAR-8 ovarian 77.5% | OVCAR-5 ovarian 68.3% | OVCAR-4 ovarian 48.1% | SK-OV-3 ovarian 69.8% | IGROV1 ovarian 66.3% | OVCAR-3 ovarian 47.2% | HS 578T breast 81.2% | NCI/ADR-RES ovarian 102% | T-47D breast 42% | BT-549 breast 61.5% | MDA-MB-435 melanoma 89.9% | SW-620 colon 96% | MCF7 breast 72.1% | HCT-116 colon 71.3% | HCC-2998 colon 48.2% | KM12 colon 73%

O=C(C(Br)C(Br)c1ccccc1)C(Br)C(Br)c1ccccc1 (stereo unspecified)
inactive: OVCAR-4 ovarian 34.9% | SK-OV-3 ovarian 83.1% | HS 578T breast 39.4% | NCI/ADR-RES ovarian 17.1%
active: SR leukemia -44.9% | RPMI-8226 leukemia -36.6% | OVCAR-8 ovarian -10.8% | OVCAR-5 ovarian -57.4% | IGROV1 ovarian -49.5% | OVCAR-3 ovarian -79.9% | T-47D breast -30.6% | BT-549 breast -82.8% | MDA-MB-435 melanoma -37.5% | SW-620 colon -71.1% | MCF7 breast -19.2% | HCT-116 colon -99.5% | HCC-2998 colon -8.59% | KM12 colon -63.3%

CN(C)CCOc1nc2c3cccnc3cc(-c3cccc(Cl)c3)c2c2ncccc12
active: SR leukemia 0.455% | RPMI-8226 leukemia -21.6% | MDA-MB-435 melanoma -59.6% | SW-620 colon -44.3% | MCF7 breast -50% | HCT-116 colon -81.3% | HCC-2998 colon -79.2%
inactive: OVCAR-8 ovarian 14.7% | OVCAR-5 ovarian 45.5% | OVCAR-4 ovarian 20.6% | SK-OV-3 ovarian 45% | IGROV1 ovarian 30.9% | OVCAR-3 ovarian 17.8% | HS 578T breast 43.1% | NCI/ADR-RES ovarian 18.7% | T-47D breast 20.1% | BT-549 breast 57.9% | KM12 colon 14.2%

COCCCNCC(=O)Nc1c(C)cccc1C
inactive: SR leukemia 100% | RPMI-8226 leukemia 108% | OVCAR-8 ovarian 107% | OVCAR-5 ovarian 104% | OVCAR-4 ovarian 111% | SK-OV-3 ovarian 112% | IGROV1 ovarian 140% | OVCAR-3 ovarian 122% | HS 578T breast 124% | NCI/ADR-RES ovarian 105% | T-47D breast 103% | BT-549 breast 104% | MDA-MB-435 melanoma 112% | SW-620 colon 114% | MCF7 breast 114% | HCT-116 colon 110% | HCC-2998 colon 122% | KM12 colon 109%

C/C(=N\NC(=S)N1CCCCC1)c1ccccn1
inactive: OVCAR-8 ovarian 16% | OVCAR-5 ovarian 29.3% | SK-OV-3 ovarian 27.6% | IGROV1 ovarian 11.2% | HS 578T breast 16.8% | NCI/ADR-RES ovarian 15.2% | T-47D breast 17.9% | BT-549 breast 29.4% | MDA-MB-435 melanoma 14.6% | SW-620 colon 21.9% | MCF7 breast 12.8% | HCT-116 colon 13.3% | HCC-2998 colon 34.8% | KM12 colon 13%
active: SR leukemia -7.37% | RPMI-8226 leukemia -19.4% | OVCAR-4 ovarian -30.6% | OVCAR-3 ovarian -12.9%

Cc1cc(C)c2c(n1)sc1c(Nc3ccc(O)cc3)ncnc12
inactive: SR leukemia 13.4% | RPMI-8226 leukemia 39% | OVCAR-8 ovarian 10.8% | OVCAR-5 ovarian 55.4% | OVCAR-4 ovarian 90.6% | SK-OV-3 ovarian 30.5% | IGROV1 ovarian 68.2% | OVCAR-3 ovarian 55.3% | HS 578T breast 82.5% | NCI/ADR-RES ovarian 19.1% | T-47D breast 39.6% | BT-549 breast 50.6% | MDA-MB-435 melanoma 36.6% | SW-620 colon 45.6% | MCF7 breast 20.3% | HCT-116 colon 29.2% | HCC-2998 colon 63.3% | KM12 colon 50.3%

CC[C@H](Nc1nc(N)nc(C2CC2)c1C#N)c1nc2cccc(NCc3ccc(C(=O)NO)cc3)c2c(=O)n1-c1ccccc1
inactive: OVCAR-5 ovarian 14.8% | HS 578T breast 13.5% | NCI/ADR-RES ovarian 45.8% | BT-549 breast 33.3% | SW-620 colon 11.6%
active: SR leukemia -0.809% | RPMI-8226 leukemia 4.07% | OVCAR-8 ovarian 1.08% | OVCAR-4 ovarian 8.75% | SK-OV-3 ovarian -9.63% | IGROV1 ovarian 2.3% | OVCAR-3 ovarian 9.13% | T-47D breast -5.53% | MDA-MB-435 melanoma 7.07% | MCF7 breast 4.25% | HCT-116 colon -59.8% | HCC-2998 colon 0.531% | KM12 colon 8.71%

Oc1c(C(c2ccc(F)cc2)N2CCCCC2)ccc2cncnc12 (stereo unspecified)
inactive: SR leukemia 15.7% | RPMI-8226 leukemia 22.1% | OVCAR-5 ovarian 22.3% | OVCAR-3 ovarian 11.1% | HS 578T breast 13% | NCI/ADR-RES ovarian 20.3% | BT-549 breast 25.8% | MDA-MB-435 melanoma 14.1% | SW-620 colon 18.1% | HCT-116 colon 11.1% | HCC-2998 colon 32.3% | KM12 colon 16.2%
active: OVCAR-8 ovarian 8.68% | OVCAR-4 ovarian 5.59% | SK-OV-3 ovarian -14.9% | IGROV1 ovarian 9.64% | T-47D breast 5.62% | MCF7 breast 6.3%

CC(C)NCCCCCNc1cc(O)cc2cccnc12
inactive: SR leukemia 22.5% | RPMI-8226 leukemia 66.6% | OVCAR-8 ovarian 31.3% | OVCAR-5 ovarian 98.8% | SK-OV-3 ovarian 65.6% | IGROV1 ovarian 32.2% | OVCAR-3 ovarian 28.3% | HS 578T breast 88.8% | NCI/ADR-RES ovarian 100% | T-47D breast 31.3% | BT-549 breast 104% | MDA-MB-435 melanoma 101% | SW-620 colon 83.1% | MCF7 breast 43.3% | HCT-116 colon 65.5% | HCC-2998 colon 54.6% | KM12 colon 100%
active: OVCAR-4 ovarian -5.19%

Cc1ccc(NC(=O)c2nc(S(C)=O)oc2-c2ccc(F)cc2)cc1Nc1nccc(-c2cccnc2)n1 (stereo unspecified)
inactive: OVCAR-8 ovarian 37.9% | OVCAR-5 ovarian 112% | OVCAR-4 ovarian 108% | SK-OV-3 ovarian 90.3% | IGROV1 ovarian 33.1% | OVCAR-3 ovarian 18.8% | HS 578T breast 82% | NCI/ADR-RES ovarian 95.9% | T-47D breast 40% | BT-549 breast 26.9% | MDA-MB-435 melanoma 82.5% | MCF7 breast 50.7% | HCC-2998 colon 97.5% | KM12 colon 50.1%
active: SR leukemia -14.7% | RPMI-8226 leukemia 5.05% | SW-620 colon 8.58% | HCT-116 colon -53.3%

CCOC(=O)C1=C(C)NC(SCc2nnc(-c3ccc(Cl)cc3)o2)=NC1c1ccc(Cl)cc1 (stereo unspecified)
inactive: SR leukemia 42.9% | RPMI-8226 leukemia 35.8% | OVCAR-8 ovarian 74.8% | OVCAR-5 ovarian 89.6% | OVCAR-4 ovarian 70% | SK-OV-3 ovarian 82.6% | IGROV1 ovarian 62.3% | OVCAR-3 ovarian 70.8% | HS 578T breast 83.7% | NCI/ADR-RES ovarian 69.9% | T-47D breast 49.9% | BT-549 breast 75.3% | MDA-MB-435 melanoma 69.6% | SW-620 colon 85.9% | MCF7 breast 49% | HCT-116 colon 46.2% | HCC-2998 colon 79.9% | KM12 colon 69.8%

Cc1cc(O)c(C2=NN(c3ccc(S(N)(=O)=O)cc3)C(c3ccc(Cl)cc3)C2)c(C)c1Cl (stereo unspecified)
inactive: OVCAR-5 ovarian 95.2% | OVCAR-4 ovarian 58.9% | SK-OV-3 ovarian 81.6% | IGROV1 ovarian 20.6% | OVCAR-3 ovarian 68.1% | HS 578T breast 71.2% | NCI/ADR-RES ovarian 80.3% | T-47D breast 46.9% | BT-549 breast 112% | MDA-MB-435 melanoma 38.6% | SW-620 colon 48.5% | MCF7 breast 13% | HCT-116 colon 55.1% | HCC-2998 colon 66.5% | KM12 colon 29.1%
active: SR leukemia -24.1% | RPMI-8226 leukemia -37.6% | OVCAR-8 ovarian 5.73%

O=C1/C(=C\c2cccn2C(=O)c2ccccc2)c2ccccc2N1c1c(Cl)cccc1Cl
inactive: SR leukemia 25% | RPMI-8226 leukemia 69.6% | OVCAR-8 ovarian 87% | OVCAR-5 ovarian 87.9% | OVCAR-4 ovarian 59.4% | SK-OV-3 ovarian 95% | IGROV1 ovarian 71.2% | OVCAR-3 ovarian 70.4% | HS 578T breast 95.6% | NCI/ADR-RES ovarian 82.2% | T-47D breast 65.6% | BT-549 breast 102% | MDA-MB-435 melanoma 33.8% | SW-620 colon 30% | MCF7 breast 29.8% | HCT-116 colon 30.5% | HCC-2998 colon 83.8% | KM12 colon 65.4%

CC(C)c1ccc(Cn2ccc3c4c(N)nc(NC5CC5)nc4ccc32)cc1
active: SR leukemia -45.8% | RPMI-8226 leukemia -54.7% | OVCAR-8 ovarian -77.8% | OVCAR-5 ovarian -85.9% | OVCAR-4 ovarian -37.4% | SK-OV-3 ovarian -87.2% | IGROV1 ovarian -87.4% | OVCAR-3 ovarian -87.6% | HS 578T breast -57.1% | NCI/ADR-RES ovarian -74.4% | T-47D breast -54.8% | BT-549 breast -71.2% | MDA-MB-435 melanoma -97% | SW-620 colon -82.6% | MCF7 breast -82% | HCT-116 colon -82.8% | HCC-2998 colon -78.6% | KM12 colon -79.2%
